Pf growth 96h – P. falciparum growth inhibition at 96 hour, primary screen for plastid delayed-death inhibitors | 6.9% of 320,000 active | AID 504834 | P. falciparum luciferase reporter growth, 96 h | Potency, µM (highest dose often 28.7 µM), for inactives: top-dose activity change, negative = inhibition, actives largely listed as inhibitors; note: % is set by controls: 0 for no effect and ±100 for the full control effect
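P. falciparum expressing integrated firefly luciferase, in erythrocytes at 2% hematocrit, 0.05% parasitemia, incubated with compounds 96 h at 37 C, 5% CO2. Growth inhibition read as loss of luminescence; two-generation exposure targets delayed-death apicoplast inhibitors.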
SARS PLP yeast – SARS-CoV PLP inhibition in yeast; S. cerevisiae expressing SARS-CoV PLpro, growth rescue; 0.19% of 330,000 active; Potency, µM (series often up to 32.9 µM), for the others: at the highest dose activity, positive = growth rescue, hits mostly activators; calls by dose curve; note: 0% is about no effect; nearly all actives have a fitted effect of over 55% in size
Sm TGR inh – inhibitors of Schistosoma mansoni thioredoxin glutathione reductase; 3% of 360,000 active; Potency, µM (series often up to 114 µM), without a hit: top-dose activity change, negative = inhibition, hits mostly inhibitors; purified TGR, DTNB reduction, TNB absorbance 405 nm; note: % is set by controls: 0 for no effect and ±100 for the full control effect; nearly all actives have a fitted effect of over 60% in size
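Kinetic colorimetric format: TGR-catalysed, NADPH-driven DTNB reduction monitored via TNB absorbance. Enzyme dispensed at 20 nM; compound exposure 15 min at room temperature before reaction start.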
Pf growth 48h – inhibits P. falciparum growth in the first generation, 48 h. P. falciparum luciferase growth in erythrocytes, 48 h. Potency, µM (titrated, usually from 28.7 µM), for the others: top-dose activity change, negative = inhibition, actives largely listed as inhibitors. 5.9% of 310,000 active. AID 504832; note: % is set by controls: 0 for no effect and ±100 for the full control effect
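Luminescence readout; reporter = integrated firefly luciferase in P. falciparum. RBC culture at 2% hematocrit, 0.1% parasitemia final, 37 C/5% CO2; decreased signal taken as growth inhibition.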
Starred values were filed as active, the others as inactive; u = inconclusive; x = no result shown; ! = repeats disagree; [ ] = dose if it differs, or a comment. Hits are enriched below; roughly 12% of the tested compounds scored in any of these assays. Unless noted, calls come from the whole dose curve; as a rule, active = well fitted curve in the direction sought with a large enough effect; inconclusive = small, poorly fitted or top-dose-only effect, or another doubt; inactive = no such curve, though single readings can be large; an effect the other way counts as inactive or inconclusive. Potency is the fitted concentration of half-maximal effect.

SMILES	Pf growth 96h	SARS PLP yeast	Sm TGR inh	Pf growth 48h
CCOC(=O)c1c(S(=O)(=O)NCCCc2ccco2)c(C)n(C)c1C	19%	-4%	28µM*	-12%
NC(=O)N\N=C/C=C/C=C/c1ccc(F)cc1	34%	0%	25µM*	42%
COc1ccc(C2c3c(ncn(CCCN4CCOCC4)c3=N)Oc3ccc4ccccc4c32)cc1OC (configuration not stated)	1.9µM*	1%	13%	4.1µM*
Cc1nc2ccc(S(=O)(=O)CCC(=O)Nc3ccc(C)c(C)c3)cc2s1	x	x	-3%	x
O=C(N/N=C/c1cc(Br)cc([N+](=O)[O-])c1O)c1ccc(NC(=O)c2ccc(F)cc2)cc1	6%	10%	-24%	-4%
Cc1ccc(/C=C2\SC(=S)N(CC3CCCO3)C2=O)o1 (configuration not stated)	u	-2%	4µM*	-30%
O=C(COC(=O)c1ccc(F)cc1F)Nc1cc(S(=O)(=O)N2CCOCC2)ccc1Cl	126%	-2%	1%	36%
COc1cc(C(=O)NC(=S)N(CCc2ccccc2)CCc2ccccc2)cc(OC)c1OC	12µM*	u	-1%	10µM*
O=C(O)CC/C(=N\Nc1ccc(S(=O)(=O)N2CCOCC2)cc1[N+](=O)[O-])c1cccs1	12µM*	3%	u	6.6µM*
Cc1cc(S(=O)(=O)NCc2ccccc2)ccc1OCC(=O)NCc1ccccn1	9.3µM*	-1%	1%	-6%
COc1ccc(CCNC(=O)CSc2cn(CCNC(=O)c3cccc(C(F)(F)F)c3)c3ccccc23)cc1OC	x	x	2%	x
Cc1ccc(/C=C/C(=O)OC(C)C(=O)Nc2ccc(Cl)cn2)o1 (configuration not stated)	-3%	-11%	13µM*	-5%
COc1ccc(CCC(=O)NCc2ccco2)cc1	x	-8%	56µM*	-25%
CCOc1ccc(NC(=O)Cn2c(=O)c(CNc3ccc(CC)cc3)cc3cc4c(cc32)OCO4)cc1	x	x	5%	x
COc1ccc(C(C(=O)NC2CCCCC2)N(C(=O)CCCC(=O)Nc2ccccn2)c2ccc3c(c2)OCCO3)cc1 (configuration not stated)	9.3µM*	1%	7%	u
COc1ccc(CNC(=O)C(c2ccncc2)N(C(=O)Cc2cccs2)c2ccccc2)cc1 (configuration not stated)	13µM*	-25%	-1%	6%
O=C(NCCCN1CCCCC1)c1cc(Sc2ccc(Cl)cc2)nc2ccccc12	x	x	-12%	x
O=C(N/N=C/c1ccncc1)c1cc(Br)ccc1OCc1ccccc1	2.9µM*	0%	5%	u
Clc1ccc2nc(Nc3ccccc3Cl)nc(-c3ccccc3)c2c1	x	x	6%	x
Cc1[nH]n(-c2ccccc2)c(=O)c1N=Nc1ccc2c(c1)OCCO2	469%	-1%	1%	262%
CC(=O)Nc1ccc(NC(=O)c2cc([N+](=O)[O-])cc([N+](=O)[O-])c2)cc1	34%	-1%	-6%	-100%
COc1ccc(OC)c(NC(=O)Cn2ccc3ccccc3c2=O)c1	x	x	18%	x
Cc1ccc(C(=O)Nc2cccc(C(=O)OCc3cc(=O)n4c5c(sc4n3)CCCC5)c2)cc1	x	x	1%	x
O=Cc1cccn1-c1cccc([N+](=O)[O-])c1	2.6µM*	0%	0%	78%
Cc1ccc(OCC(=O)Nc2ccc3nc(SCC(=O)N4CCOCC4)sc3c2)cc1	x	x	5%	x
SMILES	Pf growth 96h	SARS PLP yeast	Sm TGR inh	Pf growth 48h
Cc1cccc(C)c1OCC(O)CNS(=O)(=O)c1ccccc1C(=O)N1CCCCC1 (configuration not stated)	12µM*	22%	5%	u
CN(C)c1ccc(C(=O)OCC(=O)c2cccs2)cc1	9.3µM*	7%	-4%	362%
Cc1sc2ncnc(NCC(c3ccco3)N3CCCC3)c2c1C (configuration not stated)	8.3µM*	12%	7%	10µM*
CN(CCOc1ccc(-c2ccn(S(=O)(=O)c3c(Cl)cccc3Cl)n2)cc1)c1ccccn1	2.6µM*	u	3%	u
c1ccc(C2CNCCc3ccccc32)cc1 (configuration not stated)	1.7µM*	0%	-21%	-2%[0.00184 µM]
CCc1ccccc1NC(=S)NCCSc1ccc(Cl)cc1	4.1µM*	-27%	23%	u
COc1cccc(S(=O)(=O)NCc2ccc(C(=O)NCc3ccco3)cc2)c1	x	-1%	28µM*	-11%
CCCCOc1ccc(NC2=NC3(CCCCC3)N=C(N)N2)cc1	8%	3%	0%	0.66µM*
CCCCCCn1c(CN2CCN(CCO)CC2)nc2c1c(=O)n(C)c(=O)n2C	-14%	-5%	-1%	u
COC(=O)c1ccc(CNC(=O)COC(=O)c2cc(Cl)ccc2O)cc1	x	-1%	x	x
COc1cccc(C2C3=C(N=c4s/c(=C\c5ccc(O)cc5)c(=O)n42)c2ccccc2CC3)c1OC (configuration not stated)	13µM*	22%	-9%	u
CC[C@H](C)C(C(=O)N1CCN(C(=O)OC(C)(C)C)CC1)n1cc(C(CO)NC(=O)OC(C)(C)C)nn1 (some centres not stated)	u	0%	-5%	-4%
COc1ccc(CN2CCCN(CC(=O)Nc3cc(C)ccc3C)S2(=O)=O)cc1	x	x	-2%	x
COc1cccc2c1ncc1c(-c3ccc(C)cc3)nn(-c3ccc(F)cc3)c12	x	x	-3%	x
Cc1sc(N/N=C/c2cccnc2)nc1-c1ccc(Cl)cc1	63%	-9%	0%	13µM*
Cc1cc(C)c2cc(CN(CCO)C(=O)NC3CCCCC3)c(=O)[nH]c2c1	u	1%	-5%	-9%
Cc1ccc(-c2nnc(Nc3ccc(Br)cc3)c3ccccc23)cc1S(=O)(=O)NCc1nc2ccccc2[nH]1	x	x	-5%	x
COc1c2c(cc3oc(=O)ccc13)OC(C)(C)C=C2	0.0047µM*	1%	-18%	7%
c1ccc(Cn2nnnc2C(c2cccnc2)N2CCN(c3ccccc3)CC2)cc1 (configuration not stated)	x	-12%	0%	13µM*
CCN(CC)S(=O)(=O)c1ccc(NC(=O)c2ccccc2N(C)S(C)(=O)=O)cc1	-14%	-6%	-1%	x
CCC1(C)Cc2c(sc3nc(SCC(=O)O)[nH]c(=O)c23)CO1 (configuration not stated)	8.3µM*	1%	7%	19%
O=c1c(Cc2c(F)cccc2Cl)c(O)ccn1CCc1c[nH]c2ccccc12	5.2µM*	0%	6%	u
[O-][n+]1c2ccccc2cc2ccccc21	7.4µM*	1%	-3%	2.6µM*
